The target in assay [1] is Cytochrome P450 2D6 (Homo sapiens) (UniProt P10635). As to the kind of experiment: Cytochrome P450 family 2 subfamily D member 6 (CYP2D6) small molecule antagonists: luciferase biochemical (cell-free) qHTS assay (AID 1645840). Also: nearly all actives have a fitted effect of over 55% in size. Also: potency is read from the fitted curve at half-maximal effect. An outline of the steps: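 P450-Glo luminescent screen: recombinant CYP2D6 enzyme–proluciferin substrate mix preincubated with compound 10 min at room temperature, then NADPH regeneration added for 1 h at room temperature. Detection reagent added for 20 min; luciferin light read as relative luminescence units.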
(In qHTS, concentration-response curves come from the screen itself.)

Assay [2] deals with Glutathione peroxidase 1 (Homo sapiens) (UniProt P07203). Nature of the assay: Primary qHTS Assay for Inhibitors of Recombinant Selenoprotein Glutathione Peroxidase 1 (GPX1) (AID 1845191; active = well fitted curve in the direction sought with a large enough effect; an effect the other way counts as inactive or inconclusive; also: nearly all actives have a fitted effect of over 65% in size). An outline of the steps: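 10 nM GPX1 + cpd, 30 min RT; start w/ 1 mM GSH, 0.5 mM cumene hydroperoxide, 0.5 mM NADPH, 100 nM GR, 0.01% BSA; buffer 50 mM Tris-HCl pH 7.5, 2 mM EDTA, 150 mM NaCl; Fl 340/450, 0 & 15 min.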

The target in assay [3] is Phospholipid hydroperoxide glutathione peroxidase GPX4 (Homo sapiens) (UniProt P36969). Nature of the assay: Primary qHTS Assay for Inhibitors of Recombinant Selenoprotein Glutathione Peroxidase 4 (GPX4) (AID 1845192; active = well fitted curve in the direction sought with a large enough effect; an effect the other way counts as inactive or inconclusive; also: series mostly up to about 50 µM; nearly all actives have a fitted effect of over 65% in size). An outline of the steps:
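NADPH consumption, followed by fluorescence at 340/450 nm between 0 and 15 min, reports GPX4 activity via coupled glutathione reductase (100 nM). Enzyme 200 nM was pre-exposed to compound 30 min; 0.5 mM cumene hydroperoxide and 1 mM GSH served as substrates.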

For assay [4], the target named is Cytochrome P450 2C9 (Homo sapiens) (UniProt P11712). As to the kind of experiment: Cytochrome P450 family 2 subfamily C member 9 (CYP2C9) small molecule antagonists: luciferase biochemical (cell-free) qHTS assay (AID 1645842). Also: nearly all actives have a fitted effect of over 55% in size. Also: potency is read from the fitted curve at half-maximal effect. An outline of the steps: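 Luminescence, after 20 min with luciferin detection reagent, reflected CYP2C9 turnover during a 1 h NADPH-driven reaction at 37C. Enzyme-substrate mix contained 0.4% bovine serum albumin and was preincubated with compound 10 min at room temperature.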

Inconclusive results are not listed. Calls of active or inactive are those of the source. Unless noted, calls follow the shape of the dose curve; as a rule, active = well fitted curve in the direction sought with a large enough effect in the repeat runs; inconclusive = weak or mixed curves; inactive = no such curve, though single readings can be large; an effect the other way counts as inactive or inconclusive.

Chain of Cytochrome P450 2C9 (Homo sapiens) (P11712 whole entry, looked up): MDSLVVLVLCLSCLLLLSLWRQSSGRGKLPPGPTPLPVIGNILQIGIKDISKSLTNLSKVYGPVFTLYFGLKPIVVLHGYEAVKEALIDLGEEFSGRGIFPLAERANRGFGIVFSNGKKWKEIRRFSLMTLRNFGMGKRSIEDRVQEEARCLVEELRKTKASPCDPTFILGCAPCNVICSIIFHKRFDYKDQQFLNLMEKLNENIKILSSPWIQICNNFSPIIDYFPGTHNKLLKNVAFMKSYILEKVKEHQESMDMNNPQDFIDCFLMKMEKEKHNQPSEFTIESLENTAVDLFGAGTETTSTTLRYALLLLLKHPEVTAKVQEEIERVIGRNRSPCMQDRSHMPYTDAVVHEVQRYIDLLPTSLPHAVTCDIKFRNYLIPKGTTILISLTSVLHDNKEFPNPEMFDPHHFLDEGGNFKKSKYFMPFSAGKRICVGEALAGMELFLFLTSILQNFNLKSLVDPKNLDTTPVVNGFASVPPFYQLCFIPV
Chain of Cytochrome P450 2D6 (Homo sapiens) (P10635 whole entry, looked up): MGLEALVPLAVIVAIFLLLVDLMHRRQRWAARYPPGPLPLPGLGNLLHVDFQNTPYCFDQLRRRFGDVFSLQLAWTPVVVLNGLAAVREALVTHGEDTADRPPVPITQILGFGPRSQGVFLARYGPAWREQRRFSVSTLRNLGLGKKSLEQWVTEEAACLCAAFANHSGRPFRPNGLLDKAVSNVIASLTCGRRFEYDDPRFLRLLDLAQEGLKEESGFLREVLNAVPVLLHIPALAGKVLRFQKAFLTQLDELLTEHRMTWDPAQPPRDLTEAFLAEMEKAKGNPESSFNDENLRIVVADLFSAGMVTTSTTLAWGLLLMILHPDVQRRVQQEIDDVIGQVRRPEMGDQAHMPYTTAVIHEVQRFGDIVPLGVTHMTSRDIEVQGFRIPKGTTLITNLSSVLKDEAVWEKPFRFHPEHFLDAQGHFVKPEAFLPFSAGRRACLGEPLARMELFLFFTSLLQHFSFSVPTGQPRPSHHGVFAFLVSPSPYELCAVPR
Chain of Phospholipid hydroperoxide glutathione peroxidase GPX4 (Homo sapiens) (P36969 whole entry, looked up): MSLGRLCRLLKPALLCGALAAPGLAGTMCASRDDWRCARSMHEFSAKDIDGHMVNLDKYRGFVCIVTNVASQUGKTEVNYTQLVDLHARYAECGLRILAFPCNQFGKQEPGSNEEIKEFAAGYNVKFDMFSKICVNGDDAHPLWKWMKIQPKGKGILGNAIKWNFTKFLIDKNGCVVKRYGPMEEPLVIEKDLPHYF
Chain of Glutathione peroxidase 1 (Homo sapiens) (P07203 whole entry, looked up): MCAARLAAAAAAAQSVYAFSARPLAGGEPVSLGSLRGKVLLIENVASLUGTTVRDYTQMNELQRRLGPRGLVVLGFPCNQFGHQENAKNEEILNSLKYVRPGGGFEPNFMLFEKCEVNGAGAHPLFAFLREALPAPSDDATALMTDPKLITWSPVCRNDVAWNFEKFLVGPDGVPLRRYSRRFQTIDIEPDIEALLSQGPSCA

For `CCC=CCC=CCC=CCCCCCCCC(=O)O`, the Potency entry in assay [1], in assay [2] and in assay [3] was “inactive” in each case.

With `NCCNc1ccc(NCCN)c2c1C(=O)c1ccncc1C2=O`, in assay [1], the Potency was 2.68 µM (active). In addition, the Potency entry in assay [3] was “inactive”.

Take `COc1ccc(Cn2c(CCC(=O)Nc3cc(C)cc(C)c3)nc3cccnc32)cc1`: the Potency in assay [4] is 6.74 µM (active).

Consider `CCOc1ccc(S(=O)(=O)NCc2ccc3c(c2)CCN3C(=O)c2ccc(C)cc2)cc1`, for which the Potency in assay [4] was 0.301 µM (active).

In the case of `COc1ccc(NC(=O)CSc2nc3ccccc3n2Cc2cccc(OC)c2)cc1`, the Potency in assay [4] was 2.68 µM (active).

`COc1ccccc1NC(=O)CSc1oc(-c2cccs2)nc1S(=O)(=O)c1ccc(Br)cc1`: in assay [4], the Potency was 0.425 µM (active).

Regarding `Cc1cccc(NC(=O)Cn2c(=O)n(Cc3ccc(C(=O)NCc4ccc5c(c4)OCO5)cc3)c(=O)c3ccccc32)c1`, the Potency entry in assay [4] was “inactive”.

With `Oc1c(C(Nc2ccccn2)c2ccccc2F)ccc2cccnc12` (centres undefined), the Potency in assay [4] is 19 µM (active).

For `CC1=C(C(=O)Nc2cccc(-c3nn[nH]n3)c2)C(c2ccccc2Cl)N=C(Nc2nc3ccccc3o2)N1` (centres undefined), in assay [4], the Potency was 0.536 µM (active).

Consider `O=c1[nH]c2ccc(S(=O)(=O)Nc3cc(Cl)ccc3O)cc2o1`, for which the Potency in assay [4] was 9.52 µM (active).

In the case of `Cc1ccccc1C(=O)Nc1cccc(-c2nc3cccnc3s2)c1`, in assay [4], the Potency was 6.74 µM (active).

For the compound `Cc1ccnc(NC(c2ccccc2F)c2ccc3cccnc3c2O)c1` (centres undefined), in assay [4], the Potency was 23.9 µM (active).

With `COc1ccc(C(=O)NC(c2ccccc2Cl)c2cc(Cl)c3cccnc3c2O)cc1` (centres undefined), the Potency in assay [4] is 6.01 µM (active).

As for `COc1ccc(C(C)=O)cc1CSc1nc(NCc2ccccc2)c2ccccc2n1`, in assay [4], the Potency was 2.13 µM (active).

For `CN(C)[S+](=O)([O-])c1ccc([S+](=O)([O-])N(Cc2ccccc2)Cc2ccccn2)cc1`, the Potency in assay [4] was 5.35 µM (active).

For `COc1ccccc1NC(=O)Cc1c(C(=O)O)[nH]c2ccc(Cl)cc12`, the Potency result in assay [4] is “inactive”.

Consider `C=CC(C)(O)CCC=C(C)CCC=C(C)C` (centres undefined), for which, in assay [4], the Potency is 21.3 µM (active).

As for `COCCCNC(=O)CCC(=O)NNc1nc2ccccc2c2nc(-c3ccccc3)nn12`, the Potency in assay [4] is 9.52 µM (active).

Take `O=C(CSc1nc2ccccc2n1Cc1cccc(F)c1)N1CCN(c2ccc(F)cc2)CC1`: the Potency in assay [4] is 3.38 µM (active).

On to `CCOc1ccc(CCNC(=O)CCCn2nc(C)c3sc4ccccc4c3c2=O)cc1OCC`, for which the Potency in assay [4] is 2.68 µM (active).

Turning to `Cc1ccccc1C(=O)Nc1sc2c(c1C(=O)O)CCC(C(C)(C)C)C2` (centres undefined), in assay [4], the Potency entry is “inactive”.

`CCC(Sc1nc2nccnc2c(=O)n1Cc1ccc(C)cc1)C(=O)NC1CCCCC1` (centres undefined): the Potency in assay [4] is 9.52 µM (active).

As to `COc1ccc(NC(=O)CSc2nnc(NC(=O)NC3CCCCC3)s2)cc1OC`, the Potency in assay [4] was 21.3 µM (active).

`CC(C)c1ccc(NC(=O)CSC2=Nc3ccccc3C3=NC(CC(=O)NC4CCCCC4)C(=O)N23)cc1` (centres undefined): in assay [4], the Potency is 12 µM (active).

Take `CC1=C(C(=O)Nc2nnc(C(F)(F)F)s2)C(c2ccccc2Cl)N=C(Nc2nc3ccccc3o2)N1` (centres undefined): in assay [4], the Potency is 10.7 µM (active).

As for `COc1ccc(Cl)cc1NC(=O)CN1C(=O)CSc2ccc(S(=O)(=O)N3CCCC3)cc21`, the Potency in assay [4] is 0.756 µM (active).

`CCOCCCNC(=O)CCC(=O)NNc1nc2ccccc2c2nc(-c3ccccc3)nn12`: the Potency in assay [4] was 3.38 µM (active).

On to `Cc1ccc([S+](=O)([O-])NC2CC(C)(C)CC(C)(C)C2)cc1`, for which the Potency in assay [4] is 2.13 µM (active).

`CCOc1ccc(NC(=O)Cn2cc(C(=O)c3ccco3)c3ccccc32)cc1`: the Potency in assay [4] was 4.77 µM (active).

`CC(=O)C1=C(c2ccc(Cl)c(Cl)c2)N(C(C)=O)n2cnnc2S1`: the Potency in assay [4] was 2.39 µM (active).

Turning to `CC(C)(C)NC(=O)[C@@H]1C[C@@H]2CCCC[C@@H]2CN1CC(O)[C@H](Cc1ccccc1)NC(=O)[C@@H](CC(N)=O)NC(=O)c1ccc2ccccc2n1` (some centres undefined), the Potency in assay [4] was 12 µM (active).

With `Cc1cccc(Cc2c(C)nc3c(-c4ccccc4)c(C)[nH]n3c2=O)c1`, the Potency entry in assay [4] is “inactive”.

`Cc1cc(C)c(Cn2c3ccccc3c3cnn(CC(=O)NCc4ccccn4)c(=O)c32)c(C)c1`: in assay [4], the Potency is 10.7 µM (active).

Take `CCOc1cc(C(Nc2cc(C)ccn2)c2ccc3cccnc3c2O)ccc1OC` (centres undefined): the Potency in assay [4] is 12.6 µM (active).

Consider `COc1cc(NC(=O)CSc2nc3ccccc3nc2Cc2ccccc2OC)cc(OC)c1`, for which the Potency in assay [4] was 0.301 µM (active).

In the case of `C=C1CC[C@H](O)C/C1=C\C=C1/CCCC2(C)C1CCC2C(C)CCCC(C)C` (some centres undefined), in assay [4], the Potency was 23.9 µM (active).

`COc1ccc(CNC(=O)c2nc(SCc3ccccc3F)ncc2Cl)cc1`: the Potency entry in assay [4] was “inactive”.

On to `O=C(CSc1nc2ccccc2n1Cc1cccc(Cl)c1)N1CCN(c2ccc(F)cc2)CC1`, for which, in assay [4], the Potency was 3.38 µM (active).

For `Nc1nc(N)c(S(=O)(=O)c2ccccc2)c(Nc2ccc(Br)cc2)n1`, in assay [4], the Potency was 4.77 µM (active).

Consider `Cn1c(=O)c2c(nc(OC3CCN(C(=O)C4CC4)CC3)n2CCC(C)(C)C)n(C)c1=O`, for which the Potency in assay [4] was 12 µM (active).

`COc1ccc(-c2cn3cccnc3n2)cc1NC(=O)COc1ccccc1`: in assay [4], the Potency is 4.77 µM (active).

(Values after PubChem BioAssay (NCATS).)
